From PubChem BioAssay (NCATS)
Inconclusive results are not listed. Where a call stands in place of a potency, no number is given. The source made the active and inactive calls. The call rests on the fitted dose curve; in most records, active means well fitted cell-killing curve with a large enough effect; inconclusive means small, poorly fitted or top-dose-only effect; inactive means no such curve, though single readings can be large or run the other way.

Experiment: qHTS of pediatric cancer cell lines to identify multiple opportunities for drug repurposing: Primary screen for OHS-50 cells (AID 1347103); further: nearly all actives have a fitted effect of over 40% in size
Settings: OHS-50 osteosarcoma viability, CellTiter-Glo luminescence, 48 h; series mostly up to 57.3 µM
Summary of the method: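 Cells (500-1,000/well) rested 5 h, then received compounds for 48 h; metabolically active cells were measured by CellTiter-Glo luminescence. Final concentrations spanned up to 46 µM (MIPE, 11-point) or 0.59 nM-46 µM (NPC, 8-point) in primary screens, 11-point in follow-ups.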
Potency means the concentration at half of the fitted maximal effect.

**Q.** For `C[N+]1(C)[C@@H]2CC[C@H]1CC(OC(=O)C(CO)c1ccccc1)C2` (some centres not stated), which Potency is on record?
**A.** inactive

**Q.** Which Potency does the source give for `COCC(=O)N(c1c(C)cccc1C)C(C)C(=O)OC` (configuration not stated) here?
**A.** inactive

**Q.** With `CCc1cc(OC)c(C[C@H](C)N)cc1OC` as the compound, how does the Potency read?
**A.** inactive

**Q.** With `Cc1c(Cl)c(=O)oc2cc(OP(=O)(OCCCl)OCCCl)ccc12` as the compound, how does the Potency read?
**A.** inactive

**Q.** For `CCOC(=O)NC(O)C(Cl)(Cl)Cl` (configuration not stated), which Potency is on record?
**A.** inactive

**Q.** With `CC(C)[N+](C)(CCC(C(N)=O)(c1ccccc1)c1ccccc1)C(C)C` as the compound, how does the Potency read?
**A.** inactive

**Q.** For `CCCCCCCCC(=O)NCc1ccc(O)c(OC)c1`, which Potency is on record?
**A.** 1 nM (active)

**Q.** With `CNC(=O)NC(O)C(Cl)(Cl)Cl` (configuration not stated) as the compound, how does the Potency read?
**A.** inactive

**Q.** Which Potency does the source give for `CCOC(=O)C1(c2ccccc2)CCN(CCc2ccc(N)cc2)CC1` here?
**A.** inactive

**Q.** Which Potency does the source give for `c1ccc2nc(N3CCNCC3)ccc2c1` here?
**A.** inactive

**Q.** With `CC1N=C(N)OC1c1ccccc1` (configuration not stated) as the compound, how does the Potency read?
**A.** inactive

**Q.** With `CC(Cc1ccccc1)NCCCCl` (configuration not stated) as the compound, how does the Potency read?
**A.** inactive

**Q.** Which Potency does the source give for `C[N+]1(CCC(C(N)=O)(c2ccccc2)c2ccccc2)CCCCC1` here?
**A.** inactive

**Q.** With `CN1C(=O)[C@@H](NC(=O)c2cc3ccccc3[nH]2)N=C(c2ccccc2)c2ccccc21` as the compound, how does the Potency read?
**A.** inactive

**Q.** For `CCC1(CC)C(=O)NC(=O)NC1=O`, which Potency is on record?
**A.** inactive

**Q.** For `CC[C@H](O)C(C[C@H](C)N(C)C)(c1ccccc1)c1ccccc1`, which Potency is on record?
**A.** inactive

**Q.** With `CN(C)C(=S)SSC(=S)N(C)C` as the compound, how does the Potency read?
**A.** 347 nM (active)

**Q.** With `C[C@H]1C(=O)O[C@@H]2CCN3CC=C(COC(=O)[C@](C)(O)[C@]1(C)O)[C@H]23` as the compound, how does the Potency read?
**A.** inactive

**Q.** Which Potency does the source give for `COP(=O)(OC)OC=C(Cl)Cl` here?
**A.** inactive

**Q.** With `COc1cc(N)c(Cl)cc1C(=O)NC1CN2CCC1CC2` (configuration not stated) as the compound, how does the Potency read?
**A.** inactive

**Q.** Which Potency does the source give for `CCN(Cc1ccc(Cl)nc1)/C(=C/[N+](=O)[O-])NC` here?
**A.** inactive

**Q.** Which Potency does the source give for `Oc1c(Br)cc(Br)cc1Br` here?
**A.** inactive
